Results reported in the supplement of paper PMC9694430.

How the values were obtained:
Experiment in all cases: thermal shift delta Tm vs DMSO control; higher = stronger stabilization (binding)
Settings in all cases: 12.5 µM; protein concentration 2 µM
LOC_OS01G57100-cb003 = tested on: LOC_OS01G57100-cb003
How it was run: (§1)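 Heating from 25°C to 95°C at 0.05°C/s, fluorescence was recorded for 19.5 μl wells of 2 μM E. coli-expressed, purified rice kinase domain in 100 mM potassium phosphate pH 7.5, 150 mM NaCl, 10% glycerol and 5 × SYPRO Orange with compound in DMSO. Boltzmann fits gave melting temperatures for this differential scanning fluorimetry assay. The shift reported is the mean of three replicates against the DMSO-only protein.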

LOC_OS01G60330-cb001 = tested on: LOC_OS01G60330-cb001
How it was run: as §1

LOC_OS01G60700-cb002 = tested on: LOC_OS01G60700-cb002
How it was run: as §1

LOC_OS01G63280-cb003 = tested on: LOC_OS01G63280-cb003
How it was run: as §1

LOC_OS01G67340-cb003 = tested on: LOC_OS01G67340-cb003
How it was run: as §1

LOC_OS01G70970-cb002 = tested on: LOC_OS01G70970-cb002
How it was run: as §1

LOC_OS02G07810-cb001 = tested on: LOC_OS02G07810-cb001
How it was run: as §1

LOC_OS02G08530-cb003 = tested on: LOC_OS02G08530-cb003
How it was run: as §1

LOC_OS02G14120-cb001 = tested on: LOC_OS02G14120-cb001
How it was run: as §1

LOC_OS02G17970-cb001 = tested on: LOC_OS02G17970-cb001
How it was run: as §1
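Further: purified Escherichia coli-expressed rice kinase domain construct.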

| Structure (SMILES) | thermal shift delta Tm (LOC_OS01G57100-cb003) [°C] | thermal shift delta Tm (LOC_OS01G60330-cb001) [°C] | thermal shift delta Tm (LOC_OS01G60700-cb002) [°C] | thermal shift delta Tm (LOC_OS01G63280-cb003) [°C] | thermal shift delta Tm (LOC_OS01G67340-cb003) [°C] | thermal shift delta Tm (LOC_OS01G70970-cb002) [°C] | thermal shift delta Tm (LOC_OS02G07810-cb001) [°C] | thermal shift delta Tm (LOC_OS02G08530-cb003) [°C] | thermal shift delta Tm (LOC_OS02G14120-cb001) [°C] | thermal shift delta Tm (LOC_OS02G17970-cb001) [°C] |
| --- | --- | --- | --- | --- | --- | --- | --- | --- | --- | --- |
| NC(=O)c1ccc(N(C(N)=O)c2c(F)cccc2F)nc1-c1ccc(F)cc1F | -0.23 | -0.16 | 0.91 | -0.21 | -0.08 | 0.4 | 0.66 | 0.7 | -0.49 | 0.09 |
| CCc1cccc(CC)c1NC(=O)N1Cc2[nH]nc(NC(=O)c3ccc(N4CCN(C)CC4)cc3)c2C1 | 0.59 | 0.73 | 0.44 | 0.43 | -0.29 | 0.21 | 0.66 | 0.96 | 4.48 | 0.32 |
| COc1cc(C(=O)N2CCC(N3CCN(C)CC3)CC2)ccc1Nc1ncc2c(n1)N(C)c1ccccc1C(=O)N2C | 0.21 | 0.56 | 0.5 | -0.2 | 0.17 | 0.15 | 0.46 | 1.92 | 1.72 | 0.35 |
| CC(C)(C)c1cc(NC(=O)Nc2ccc(Oc3ccnc4[nH]c(=O)cnc34)cc2F)n(-c2ccccc2)n1 | 1.77 | 1.69 | 1.38 | 10.7 | 0.45 | 0.73 | 0.8 | 1.22 | 4.49 | 2.69 |
| O=C1NC(=O)/C(=C/c2ccc3nccc(-c4ccncc4)c3c2)S1 | 0.39 | 0.51 | 0.74 | -0.17 | 0.62 | 0.07 | 0.58 | 0.62 | 3.14 | 0.7 |
| COc1cc(Nc2ncc3c(n2)-c2ccc(Cl)cc2C(c2c(F)cccc2OC)=NC3)ccc1C(=O)O [Alisertib (MLN8237)] | 0.2 | 0.56 | 0.66 | 0.76 | 0.39 | 0.83 | 0.08 | 0.3 | 4.62 | 0.21 |
| O=C(c1ccc(/C=C/c2n[nH]c3ccccc23)cc1)N1CCNCC1 | 1.7 | 11.6 | 0.48 | 0.98 | 4.9 | 6.89 | 0.73 | 4.1 | 7.17 | 0.42 |
| Cn1cc(-c2ccc3nnc(C(F)(F)c4ccc5ncccc5c4)n3n2)cn1 | 1.42 | 1.1 | 1.32 | 0.31 | -0.37 | 0.13 | 0.91 | 1.21 | 2.28 | 0.51 |
| Nc1nc(Nc2ccc(S(N)(=O)=O)cc2)nn1C(=O)c1c(F)cccc1F | 1.36 | 7.23 | 0.65 | 3.58 | 3.74 | 3.11 | 1.06 | 1.98 | 8.28 | 0.44 |
| c1ccc(-c2[nH]ncc2-c2ccnc3ccccc23)nc1 | 0.37 | -0.07 | 0.62 | -0.05 | 0.51 | -0.04 | 0.95 | 0.29 | 2.26 | 0.56 |
| C#Cc1cccc(Nc2ncnc3cc(OCCOC)c(OCCO)cc23)c1 | 0.15 | 0.3 | 0.24 | -0.13 | -0.22 | 0.5 | 1.32 | 1.16 | 4.33 | -0.01 |
| CN(c1ccccc1CNc1nc(Nc2ccc3c(c2)CC(=O)N3)ncc1C(F)(F)F)S(C)(=O)=O | 2.5 | 2.26 | 1.26 | 6.35 | 3.07 | 9.4 | 1.12 | 2.68 | 8.26 | 0.68 |
| CN1CCN(CCOc2cc(OC3CCOCC3)c3c(Nc4c(Cl)ccc5c4OCO5)ncnc3c2)CC1 [Saracatinib (AZD0530)] | 0.72 | 1.51 | 1.11 | 0.03 | 0.29 | 0.9 | 0.55 | 1.2 | 8.8 | 0 |
| Cc1cccc(Nc2nc(NC3CCCCC3N)ncc2C(N)=O)c1 (stereo not given) | 2.09 | 1.38 | 1.44 | 0.64 | 2.38 | 2.39 | -0.08 | 4.25 | 4.75 | 0.86 |
| Nc1nc2cc(-c3ccc4ncc(C(=O)N5CCOCC5)n4c3)ccc2o1 [Serabelisib (INK-1117,MLN-1117,TAK-117)] | 1.55 | 0.93 | 0.36 | 0.07 | 1.26 | 1.33 | 0.05 | 1.17 | 2.02 | 0.23 |
| COc1ccc(Cl)c(Nc2nc3ccccc3nc2NS(=O)(=O)c2cccc(NC(=O)C(C)(C)N)c2)c1 [Pilaralisib (XL147)] | 0.77 | 3.02 | 0.4 | 2.27 | 2 | 1.26 | 1.84 | 0.06 | -0.43 | 1.12 |
| CC(C)NC[C@@H](C(=O)N1CCN(c2ncnc3c2[C@H](C)C[C@H]3O)CC1)c1ccc(Cl)cc1 [Ipatasertib (GDC-0068)] | 0.44 | 0.84 | 1.12 | 0.25 | 0.25 | 0.4 | 0.82 | 0.31 | -0.01 | 0.06 |
| CC(C)(C)c1nc(-c2cccc(NS(=O)(=O)c3c(F)cccc3F)c2F)c(-c2ccnc(N)n2)s1 | 2.01 | 7.29 | 1.89 | 19.8 | 1.21 | 3.43 | 1.44 | 1.92 | 3.94 | 1.55 |
| CC(C)(C)Cn1c(N)nc2ccc(-c3[nH]c(C(C)(C)C)nc3-c3ccc(F)cc3)nc21 | -3.53 | -0.79 | 0.1 | -0.16 | 0.92 | -0.04 | -0.18 | 0.38 | -1.12 | -0.24 |
| Cc1cc(Nc2cc(N3CCN(C)CC3)nc(/C=C/c3ccccc3)n2)n[nH]1 [ENMD-2076 L-(+)-Tartaric acid] | 1.16 | 8.71 | 1.16 | 0.86 | 1.45 | 3.09 | 0.04 | 2.96 | 7.86 | 0.95 |
